Screens deposited in PubChem by Broad Institute.
Many of the other results were omitted from the sample, so hits are more common in it than they were.
IDE exosite inh: exo-site inhibitors of human IDE, primary screen, biochemical, fluorescence anisotropy, probe displacement; Insulin-degrading enzyme (Homo sapiens), P14735; purified IDE, FL-6b probe fluorescence polarization; hits give low values; z-score at 20 µM; 6.3% of 17,000 active; AID 1259349, 2017;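 active = z-score of -3 or lower, meaning strong loss of probe binding signal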;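 also: His-tagged human IDE residues 42-1019 made in E. coli with 30 nM FL-6b probe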
Numbers without * were called inactive; ! = a repeat was not active.

SMILES	IDE exosite inh
CO[C@H]1CC[C@@H]2CCOc3c(C#N)cccc3C(=O)N(C)C[C@H](OC)[C@@H](C)C(=O)N(C)C[C@@H]1O2	-0.142
CN1CCCCN2[C@H](CO)[C@@H](c3ccc(C#Cc4ccccc4F)cc3)[C@H]2C1	-4.72*
CC(=O)N(C)C[C@H]1[C@@H](c2ccc(-c3cccc(C#N)c3)cc2)[C@@H](CO)N1C(C)=O	0.893
CCS(=O)(=O)N1CC(=O)N2[C@@H](CO)[C@H](c3ccc(-c4ccccc4C)cc3)[C@@H]2C1	-5.78*
CN1C(=O)c2cc(NC(=O)c3cnccn3)ccc2OC[C@@H]2O[C@H](CC(=O)N[C@H]3CCN(Cc4ccccc4)C3)CC[C@H]21	-0.917
O=C1CN(S(=O)(=O)c2ccccc2)C[C@@H]2[C@@H](c3ccc(Br)cc3)[C@@H](CO)N12	2.92
C[C@@H]1CCCCO[C@H](CN(C)Cc2ccc(C(=O)O)cc2)[C@@H](C)CN([C@@H](C)CO)C(=O)c2cc(N(C)C)ccc2O1	-0.133
COCC(=O)N1CC(=O)N2[C@@H](CO)[C@@H](c3ccc(C#CC4CCCC4)cc3)[C@@H]2C1	2.67
O=C(NC1CCCC1)N1CCCCN2[C@H](CO)[C@@H](c3ccc(-c4cncnc4)cc3)[C@H]2C1	2.25
O=C(c1ccncc1)N1CCCCN2[C@H](C1)[C@H](c1ccc(C#Cc3ccccn3)cc1)[C@@H]2CO	-2.18
CCS(=O)(=O)N1CC(=O)N2[C@H](CO)[C@@H](c3ccc(C#CCc4ccccc4)cc3)[C@@H]2C1	1.73
N#C[C@H]1[C@@H](c2ccc(C3=CCCC3)cc2)[C@@H](CO)N1C(=O)Nc1ccccc1F	2.42
COc1ccccc1-c1ccc([C@@H]2[C@@H](CO)N3CCCCN(C(=O)NC4CCCC4)C[C@@H]23)cc1	-4.68*
COc1ccccc1NC(=O)N1CCCCN2[C@H](CO)[C@H](c3ccc(-c4cccc(C)c4)cc3)[C@H]2C1	-1.49
CCCC#Cc1ccc([C@@H]2[C@H](CO)N3CCCCN(Cc4cccnc4)C[C@@H]23)cc1	0.859
N#Cc1ccc(-c2ccc([C@@H]3[C@@H](CO)N4C(=O)CNC[C@@H]34)cc2)cc1	0.643
COc1cccc(C#Cc2ccc([C@H]3[C@@H](C#N)N(C(=O)c4ccccn4)[C@@H]3CO)cc2)c1	-1.06
COCC(=O)N1CC(=O)N2[C@H](CO)[C@H](c3ccc(Br)cc3)[C@@H]2C1	2.55
Cc1ccccc1-c1ccc(C2[C@@H]3CN(C(=O)C4CCOCC4)C[C@H]2N3)cc1 (some centres not stated)	-7.71*!
CCCC#Cc1ccc([C@@H]2[C@@H](CO)N3C(=O)CN(C(=O)Cc4cccnc4)C[C@H]23)cc1	2.29
O=C(C[C@@H]1CC[C@H]2[C@@H](COC[C@H](O)CN2C(=O)Cc2ccccc2)O1)NC1Cc2ccccc2C1	-0.313
COc1ccc(-c2ccc([C@@H]3[C@@H](CO)N(C(=O)C4CCOCC4)[C@H]3C#N)cc2)cc1	-1.03
O=C(CN1CCOCC1)N1CCCCN2[C@H](CO)[C@H](c3ccc(-c4ccccc4F)cc3)[C@H]2C1	-0.747
COc1ccc(-c2ccc([C@@H]3[C@@H](C#N)N(C(=O)NC(C)C)[C@H]3CO)cc2)cc1	0.757
O=C(C1CC1)N1CC(=O)N2[C@H](CO)[C@H](c3ccc(C#Cc4cccc(F)c4)cc3)[C@H]2C1	-9.59*
SMILES	IDE exosite inh
Cc1noc(C)c1NC(=O)N(C)C[C@@H]1OCCCC[C@H](C)Oc2ccc(NC(=O)Nc3ccc(C(F)(F)F)cc3)cc2C(=O)N([C@@H](C)CO)C[C@@H]1C	0.875
N#C[C@H]1[C@H](c2ccccc2C2=CCCCC2)[C@H](CO)N1C(=O)CN1CCOCC1	-0.564
COc1ccccc1NC(=O)N1C[C@H](O)COC[C@@H]2O[C@H](CC(=O)NCCc3ccncc3)CC[C@H]21	-0.0791
O=C(c1cccc(F)c1)N1CC(=O)N2[C@H](C1)[C@H](c1ccc(C3=CCCC3)cc1)[C@@H]2CO	0.217
C/C=C/c1ccc([C@H]2[C@H]3CN(C(=O)c4cnccn4)CC(=O)N3[C@H]2CO)cc1	3.03
O=C(c1cccnc1)N1CCCCN2[C@H](CO)[C@H](c3ccc(C#Cc4cccnc4)cc3)[C@H]2C1	4.72
C/C=C/c1ccc([C@H]2[C@@H](CO)N3CCCCN(C(=O)Nc4cc(F)ccc4F)C[C@H]23)cc1	0.0768
CCCNC(=O)N1CC(=O)N2[C@@H](CO)[C@@H](c3ccc(C#Cc4ccccc4)cc3)[C@@H]2C1	-1.14
CCCNC(=O)N1CC(=O)N2[C@H](CO)[C@H](c3ccc(-c4ccc(F)cc4)cc3)[C@@H]2C1	0.276
N#Cc1ccc(-c2ccc(C3[C@@H]4CN(C(=O)C5CCOCC5)C[C@H]3N4)cc2)cc1 (some centres not stated)	1.95
CC(C)NC[C@@H]1[C@@H](c2ccc(C3=CCCCC3)cc2)[C@H](CO)N1C(=O)NC(C)C	3.86
COc1cccc(CNC(=O)C[C@@H]2CC[C@@H]3[C@@H](COc4ccc(NS(=O)(=O)c5ccccc5F)cc4C(=O)N3C)O2)c1	-0.977
C[C@@H]1CN([C@@H](C)CO)C(=O)c2ccccc2-c2ccccc2CO[C@H]1CN(C)S(=O)(=O)c1ccc([N+](=O)[O-])cc1	-0.802
O=C(C1CCC1)N1CC(=O)N2[C@@H](CO)[C@@H](c3ccc(C4=CCCCC4)cc3)[C@@H]2C1	-3.87*
CCNC[C@@H]1[C@@H](c2ccc(-c3ccc(F)cc3)cc2)[C@@H](CO)N1C(=O)C1CC1	0.614
Cc1ccccc1S(=O)(=O)N1CC(=O)N2[C@H](CO)[C@H](c3ccc(C#CCN(C)C)cc3)[C@@H]2C1	1.63
COc1cccc(NC(=O)C[C@H]2CC[C@H]3[C@H](COc4ccc(NS(=O)(=O)c5cccc(F)c5)cc4C(=O)N3C)O2)c1	1.04
CC(C)CC#Cc1ccc([C@H]2[C@@H](CO)N3CCCCN(C(=O)c4ccc5c(c4)OCO5)C[C@H]23)cc1	4.18
CCCNC(=O)N1CC(=O)N2[C@H](C1)[C@H](c1ccc(C#Cc3ccc(F)cc3)cc1)[C@@H]2CO	2.64
CC(C)COC(=O)N(C)C[C@H]1OCc2ccccc2-c2ccccc2C(=O)N([C@H](C)CO)C[C@@H]1C	0.316
C/C=C/c1ccc([C@H]2[C@@H](CO)N(S(C)(=O)=O)[C@@H]2CN(CC)C(C)=O)cc1	0.534
COc1cccc(C#Cc2ccc([C@@H]3[C@H](CO)N4C(=O)CN(C(=O)Cc5ccccc5)C[C@@H]34)cc2)c1	-0.783
CCCNC(=O)N1CCC2(CC1)CN(Cc1cccc(OC)c1)[C@H](CO)c1[nH]c3cc(OC)ccc3c12	-4.64*
O=C1CN(S(=O)(=O)Cc2ccccc2)C[C@@H]2[C@@H](c3ccc(C#Cc4ccccc4)cc3)[C@H](CO)N12	-0.81
OC[C@H]1[C@H](c2ccc(C#CC3(O)CCCC3)cc2)[C@H]2CN(Cc3ccncc3)CCCCN21	1.99
CCS(=O)(=O)N1CCCCN2[C@H](CO)[C@@H](c3ccc(-c4ccccc4C)cc3)[C@@H]2C1	-18.3*
CO[C@@H]1CN(C)C(=O)c2ccc(NC(=O)NC3CCCCC3)cc2OC[C@@H](C)N(CCc2ccccc2)C[C@H]1C	0.868
Cc1ccccc1-c1ccc([C@H]2[C@@H](CO)N3CCCCN(S(=O)(=O)c4cn(C)cn4)C[C@H]23)cc1	-16.6*
